Source: the supplement of paper PMC8728848
The full list was thinned out, with the strongest signals kept by preference.

Experiments:
Test in all cases: glycan array binding signal (z-score within array); higher = stronger binding
Conditions in all cases: glycan notation: IUPAC condensed, linker removed
[1] = target: Fuc(a1-2)Gal(b1-3)GalNAc(b1-3)Gal
In short: (§1)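 Negative Z-scores can be read as non-binding. The Z-score is calculated within each array and then averaged across arrays of one protein sequence at different concentrations or buffers and across linkers. Arrays, 3228 in all, were curated from the Consortium for Functional Glycomics database and kept only where the protein sequence was available.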

[2] = target: Fuc(a1-2)Gal(b1-4)GlcNAc(b1-3)Gal(b1-4)GlcNAc
In short: as §1

[3] = target: Fuc(a1-2)Gal(b1-4)GlcNAc(b1-3)Gal(b1-4)GlcNAc(b1-3)Gal(b1-4)GlcNAc
In short: as §1

[4] = target: Fuc(a1-2)Gal(b1-4)[Fuc(a1-3)]GlcNAc(b1-3)Gal(b1-4)[Fuc(a1-3)]GlcNAc(b1-3)Gal(b1-4)[Fuc(a1-3)]GlcNAc
In short: as §1

[5] = target: Fuc(a1-2)[Gal(a1-3)]Gal(b1-4)Glc
In short: as §1

[6] = target: Fuc(a1-2)[Gal(a1-3)]Gal(b1-4)[Fuc(a1-3)]GlcNAc
In short: as §1

[7] = target: Fuc(a1-2)[GalNAc(a1-3)]Gal(b1-4)GlcNAc
In short: as §1

[8] = target: Fuc(a1-2)[GalNAc(a1-3)]Gal(b1-4)[Fuc(a1-3)]GlcNAc
In short: as §1

Gal(b1-2)Gal = target: Gal(b1-2)Gal
In short: as §1

[9] = target: Gal(b1-3)GalNAc(b1-4)Gal(b1-4)Glc
In short: as §1

Gal(b1-4)Glc6S = target: Gal(b1-4)Glc6S
In short: as §1

Gal3S6S(b1-4)GlcNAc6S = target: Gal3S6S(b1-4)GlcNAc6S
In short: as §1

Gal6S(b1-4)GlcNAc = target: Gal6S(b1-4)GlcNAc
In short: as §1

[10] = target: GlcNAc(b1-3)Gal(b1-4)GlcNAc
In short: as §1

[11] = target: GlcNAc(b1-4)[GlcNAc(b1-6)]GalNAc
In short: as §1

[12] = target: Man(a1-2)Man(a1-2)Man(a1-3)Man
In short: as §1

[13] = target: Neu5Ac(a2-3)Gal(b1-3)GalNAc(b1-3)Gal(a1-4)Gal(b1-4)Glc
In short: as §1

[14] = target: Neu5Ac(a2-3)Gal(b1-3)GalNAc6S
In short: as §1

[15] = target: Neu5Ac(a2-3)GalNAc(b1-4)GlcNAc
In short: as §1

[16] = target: Neu5Ac(a2-6)Gal(b1-4)GlcNAc
In short: as §1

[17] = target: Neu5Ac(a2-6)Gal(b1-4)GlcNAc(b1-3)Gal(b1-4)[Fuc(a1-3)]GlcNAc(b1-3)Gal(b1-4)[Fuc(a1-3)]GlcNAc
In short: as §1

[18] = target: Neu5Ac9Ac(a2-6)Gal(b1-4)GlcNAc
In short: as §1

B1: CLEC-6 (Homo sapiens), Q8WXI8 (protein)
chain: MGLEKPQSKLEGGMHPQLIPSVIAVVFILLLSVCFIASCLVTHHNFSRCKRGTGVHKLEHHAKLKCIKEKSELKSAEGSTWNCCPIDWRAFQSNCYFPLTDNKTWAESERNCSGMGAHLMTISTEAEQNFIIQFLDRRLSYFLGLRDENAKGQWRWVDQTPFNPRRVFWHKNEPDNSQGENCVVLVYNQDKWAWNDVPCNFEASRICKIPGTTLN
glycan array binding signal (z-score) [1]: 6.22
glycan array binding signal (z-score) [2]: -0.176
glycan array binding signal (z-score) [3]: -0.295
glycan array binding signal (z-score) [4]: 0.12
glycan array binding signal (z-score) [5]: -0.282
glycan array binding signal (z-score) [6]: -0.276
glycan array binding signal (z-score) [7]: -0.239
glycan array binding signal (z-score) [8]: -0.102
glycan array binding signal (z-score) (Gal(b1-2)Gal): -0.038
glycan array binding signal (z-score) [9]: -0.328
glycan array binding signal (z-score) (Gal(b1-4)Glc6S): -0.263
glycan array binding signal (z-score) (Gal3S6S(b1-4)GlcNAc6S): 6.21
glycan array binding signal (z-score) (Gal6S(b1-4)GlcNAc): -0.239
glycan array binding signal (z-score) [10]: -0.077
glycan array binding signal (z-score) [11]: -0.138
glycan array binding signal (z-score) [12]: 1.94
glycan array binding signal (z-score) [13]: -0.144
glycan array binding signal (z-score) [14]: -0.077
glycan array binding signal (z-score) [15]: -0.104
glycan array binding signal (z-score) [16]: -0.221
glycan array binding signal (z-score) [17]: 1.59
glycan array binding signal (z-score) [18]: -0.166
